Test results as given in PubChem BioAssay AID2778 (National Center for Advancing Translational Sciences (NCATS), 2010).
Records with an inconclusive call do not appear. Where a call stands in place of a potency, no number is given. The source made the active and inactive calls. The call rests on the fitted dose curve; in most records, active means well fitted inhibition curve with a large enough effect; inconclusive means small, poorly fitted or top-dose-only effect, or effect the other way; inactive means flat fitted curve, though single readings scatter. Positions of bridges follow the written chain, without caps; N, C: chain ends. Non-standard residues stand in square brackets, D forms with d. Residues, ends and D or L forms follow the SMILES beside them. *: point of attachment. Octanoyl(6-Me) = CCC(C)CCCCC(=O)*; Dab = NCC[CH](N)C(=O)O

What follows are compounds tested against Menin (Homo sapiens) (UniProt O00255) (assay: Confirmation of Inhibitors Targeting the Menin-MLL Interaction in MLL Related Leukemias: Confirmation in an HTRF (commercial TR-FRET) Assay using His-tagged menin and biotin-labeled MLL peptide). Conditions: His-menin / biotin-MLL peptide binding; series mostly up to 126 µM.
Chain of Menin (Homo sapiens) (O00255 whole entry, looked up): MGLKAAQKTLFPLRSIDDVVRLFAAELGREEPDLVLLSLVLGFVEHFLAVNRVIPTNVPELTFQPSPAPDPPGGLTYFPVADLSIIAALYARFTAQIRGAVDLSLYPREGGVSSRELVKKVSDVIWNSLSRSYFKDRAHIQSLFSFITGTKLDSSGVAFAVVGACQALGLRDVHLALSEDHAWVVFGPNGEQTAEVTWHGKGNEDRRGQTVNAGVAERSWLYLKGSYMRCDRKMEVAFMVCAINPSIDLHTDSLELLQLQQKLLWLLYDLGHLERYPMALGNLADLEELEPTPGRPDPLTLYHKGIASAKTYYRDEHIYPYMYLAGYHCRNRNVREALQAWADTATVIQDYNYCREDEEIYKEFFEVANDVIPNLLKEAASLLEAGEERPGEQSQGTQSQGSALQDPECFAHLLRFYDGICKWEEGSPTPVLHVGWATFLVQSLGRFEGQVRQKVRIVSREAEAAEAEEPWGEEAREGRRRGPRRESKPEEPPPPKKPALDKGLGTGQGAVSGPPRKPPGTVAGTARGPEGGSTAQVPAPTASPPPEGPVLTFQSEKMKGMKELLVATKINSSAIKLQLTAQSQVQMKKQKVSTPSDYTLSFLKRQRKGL
In short: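 HTRF: His6-menin (200 nM) and biotin-MLL-w.t. peptide (80 nM) preincubated 15 min, then compounds 1 hr at ambient, before Eu-cryptate anti-His (3.5 nM) and streptavidin-XL665 (10 nM) for 1 h; 50 mM Tris-HCl pH 7.5, 50 mM NaCl, 1 mM DTT, BSA.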
Potency means the concentration at half of the fitted maximal effect.

With `CCOc1ccc2c(c1)C(NC(C)=O)C(=O)N2CCN1CCOCC1` (centres undefined) as the compound, how does the Potency read?
The Potency was “inactive”.

How did the Potency turn out when `Cc1ccc(C)n1-c1ccc(N(C)C)cc1` was run?
The Potency was “inactive”.

Which Potency does the source give for `c1ccc2c(c1)nc(N1CCOCC1)c1c3ccccc3[nH]c21` here?
Its Potency is “inactive”.

Which Potency does the source give for `COC(=O)c1ccccc1NC1=C/C(=N\S(=O)(=O)c2ccc(C(=O)O)cc2)c2ccccc2C1=O` here?
The Potency was “inactive”.

With `CCC(C)CCCCC(=O)NC(CCN)C(=O)NC(C(=O)NC(CCN)C(=O)NC1CCNC(=O)C(C(C)O)NC(=O)C(CCN)NC(=O)C(CCN)NC(=O)C(CC(C)C)NC(=O)C(Cc2ccccc2)NC(=O)C(CCN)NC1=O)C(C)O` (centres undefined) ({Octanoyl(6-Me)}-[Dab]T[Dab][Dab][Dab]FL[Dab][Dab]T; lactam 4-C; configuration not given here) as the compound, how does the Potency read?
The Potency was “inactive”.

`CCC(=O)NC(=S)Nc1ccc(-c2nc3ccc(C)cc3s2)cc1` was tested. Which Potency did it give?
Its Potency is “inactive”.

For `CCc1nn(C)c2c(=O)c(=O)c2n(C)[nH]1`, which Potency is on record?
The Potency was “inactive”.

For `O=C(NCC1CCCO1)c1ccc(OC2CCN(C(=O)C3CC3)CC2)cc1` (centres undefined), which Potency is on record?
The Potency was “inactive”.

`Cc1ccc(/C=C2\SC(=S)N(CC(=O)Nc3ncc(Cc4ccccc4Cl)s3)C2=O)cc1` was tested. Which Potency did it give?
Its Potency is “inactive”.

Which Potency does the source give for `Cc1ccc(-c2cc(C(=O)Nc3cc(C)ccc3O)no2)cc1` here?
The Potency was “inactive”.

With `O=C(CSc1nnc(-c2c[nH]c3ccccc23)o1)N1c2ccccc2CCc2ccccc21` as the compound, how does the Potency read?
Its Potency is “inactive”.

Which Potency does the source give for `COc1ccc2[nH]c3c(C)c4ccncc4c(C)c3c2c1` here?
Its Potency is 89.1 µM (active).

For `CC(=O)O[C@H]1CSC[C@H]1NC(=O)c1ccccc1`, which Potency is on record?
Its Potency is “inactive”.

`CCCCCC1CCC(C(=O)NCCN2CCOCC2)CC1` (centres undefined) was tested. Which Potency did it give?
Its Potency is “inactive”.
